# Source: PubChem
# A selection: hits, their analogues and other compounds. The true share with any hit is near 19%.
# CHX counter: affects cycloheximide protein synthesis inhibition readout, counter-screen; cell reporter, cycloheximide protein synthesis inhibition counterscreen; max response, %; 300,000 tested, 12% active; AID 2314; in the data active = max response mostly above about 13%, no sharp cut-off; inactive = mostly below about 14%; also: read at 38.3 µM for the half of the compounds with a filed dose; 0% is about no effect
# AMA1 RON2 block: AMA1-RON2 (P. falciparum) interaction inhibition; AlphaScreen AMA1-biotinylated RON2 peptide binding; Potency, µM (top dose mostly 58.2 µM), inactives show top-dose activity change, negative = inhibition, usual class: inhibitors; 360,000 tested, 0.2% active; AID 720542;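 also: potency is read from the fitted curve at half-maximal effect; 0% = vehicle wells and -100% = peptide control; nearly all actives have a fitted effect of over 45% in size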
#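 AMA1 (3D7) with his tag at 25 nM final met compounds first, then biotinylated RON2 peptide at 25 nM; detection used donor plus acceptor beads, 10 µg/mL apiece, read by AlphaScreen after 30 min at room temperature.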
# Pf growth 96h: P. falciparum growth inhibition at 96 hour, primary screen for plastid delayed-death inhibitors | P. falciparum luciferase reporter growth, 96 h | Potency, µM (top dose mostly 28.7 µM), inactives show top-dose activity change, negative = inhibition, usual class: inhibitors | 320,000 tested, 6.9% active; also: potency is read from the fitted curve at half-maximal effect; % is scaled to controls: 0 for no effect and ±100 for the full control effect
#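 Parasite growth measured via integrated firefly luciferase reporter in P. falciparum. Infected erythrocytes at 2% hematocrit, 0.05% parasitemia final were treated 96 hours at 37 C under 5% CO2, and luminescence was read.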
# Shiga toxin inh: blocks Shiga toxin action in Vero cells | Vero cells, Shiga toxin protein synthesis inhibition reporter | inhibition, % at 38.7 µM | 290,000 tested, 9.2% active; in the data active = inhibition mostly above about 28%, no sharp cut-off; inactive = mostly below about 43%; also: 0% is about no effect
# SARS PLP yeast: inhibitors of SARS-CoV papain-like protease in yeast. S. cerevisiae expressing SARS-CoV PLpro, growth rescue. Potency, µM (highest dose often 32.9 µM), for inactives: at the top dose activity, positive = growth rescue, most hits filed as activators. 330,000 tested, 0.19% active. AID 485353; calls by dose curve; also: potency is read from the fitted curve at half-maximal effect; 0% is about no effect; nearly all actives have a fitted effect of over 55% in size
# Pf growth 48h: inhibits P. falciparum growth in the first generation, 48 h; P. falciparum luciferase growth in erythrocytes, 48 h; Potency, µM (top dose mostly 28.7 µM), without a hit: at the top dose activity change, negative = inhibition, hits mostly inhibitors; 310,000 tested, 5.9% active; also: potency is read from the fitted curve at half-maximal effect; % is scaled to controls: 0 for no effect and ±100 for the full control effect
#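 Luciferase-expressing P. falciparum in infected erythrocytes (2% hematocrit, 0.1% parasitemia final) in RPMI 1640/0.5% Albumax were exposed to compound for 48 hours at 37 C, 5% CO2; growth read as luminescence.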
# An asterisk follows results filed as active; i = inactive; ? = inconclusive; / = not tested or not shown; ! = not confirmed by another sample; [ ] = remark or other dose. Unless noted, calls follow the shape of the dose curve; as a rule, active = well fitted curve in the direction sought with a large enough effect; inconclusive = small, poorly fitted or top-dose-only effect, or another doubt; inactive = no such curve, though single readings can be large; an effect the other way counts as inactive or inconclusive.
SMILES,CHX counter,AMA1 RON2 block,Pf growth 96h,Shiga toxin inh,SARS PLP yeast,Pf growth 48h
CC(C)C[C@H](NC(=O)N1CCn2c1nc1ccccc12)C(=O)NCc1ccccc1,-3,77%,?,7,/,?
CC(OC(=O)CNC(=O)c1ccccc1F)C(=O)Nc1nc(-c2ccccc2)cs1 (centres undefined),66*,-8%,129%,101*,-5%,138%
Cc1nc(NC(=O)C2CC2)sc1C(=O)Nc1ccccc1,-1,2%,?,22,17%,-6%
CC(O)CNCCNCc1c(OCc2ccccc2)ccc2ccccc12 (centres undefined),-7,3%,2.3µM*,-17,-3%,1.9µM*
O=C(CSc1nc2ccsc2c(=O)n1Cc1ccccc1)NCC1CCCO1 (centres undefined),9,17%,-7%,-3,1%,11%
COC(=O)c1ccccc1NC(=O)c1cccc(NC(=O)C(C)C)c1,-4,-6%,?,-2,0%,-22%[5.75 µM]
O=C1NN(C(=O)Nc2ccc(Br)cc2)C(c2ccccc2)C1c1ccccc1 (centres undefined),9,/,/,54*,/,/
CCOc1ccc2nc(NC(=O)c3ccco3)sc2c1,39*,-2%,-25%,38,-15%,199%
O=C(Nc1ccccc1)C1=C[C@H](c2ccc(Br)cc2)C[C@H](OCc2ccc(CO)cc2)O1,41*,-7%,?,69*,-4%,-26%
CCCCOCCCNC(=O)C[C@@H]1C[C@@]2(C(=O)OC)CC(C)(C)CC=C2N(Cc2ccc3c(c2)OCO3)C1=O,/,-8%,/,/,/,/
Cc1ccc(/C(N)=N/OC(=O)c2ccc3ccccc3c2)cc1,12,-6%,-20%,10,-14%,?
CCOC(=O)c1sc(Nc2nc3cc4c(cc3s2)OCO4)cc1C,43*,7%[11.6 µM],9.3µM*,82*,8%,8.3µM*
Cc1ccc(C)c(OCC(=O)N/N=C/c2c(C)nn(-c3ccccc3)c2Cl)c1C,-3,-3%,224%,-2,-1%,-19%
Cc1ccccc1Cn1c(CN2CCc3ccccc3C2)nc2c1c(=O)n(C)c(=O)n2C,-5,-9%,?,-9,-21%,13µM*
CCc1ccc(/C=N/NC(=S)NCCc2ccccc2)cc1,-2,102%,21%,-12,1%,/
O=C(COC(=O)CC12CC3CC(CC(C3)C1)C2)Nc1cccnc1Cl,25*,-3%,29%,11,1%,-1%
COC(=O)c1cc(-c2c[nH]c3ccccc23)n[nH]1,10*,4%,-10%,16,-12%,9%
O=C(C[n+]1cccc(/C=N/O)c1)N1CCCc2ccccc21,-6,1%,48%,21,-1%,?
NC(=O)c1nsc(C(=O)N(c2ccccc2)C(C(=O)NCC2CCCO2)c2ccc(F)cc2)c1N (centres undefined),-7,-2%,-3%,-15,3%,-16%
O=c1[nH]c(=S)[nH]c2c1C(c1ccc(Cl)cc1)OC(C1CCCCC1)C2 (centres undefined),/,83%,/,/,/,/
O=C1c2ccccc2C(Nc2ccccc2)N1c1cccnc1 (centres undefined),-4,0%,?,-11,1%,/
Cc1cnc(C(=O)Nc2nnc(SCc3c(Cl)cccc3Cl)s2)cn1,-2,-10%,2.9µM*,11,7%,2.6µM*
COc1ccc(N2C(=O)CCC(C(=O)NCc3ccccn3)C2c2ccc(OC)c(OC)c2)cc1 (centres undefined),-1,34%,4.7µM*,-4,3%,4%
COc1ccccc1NC(=O)c1ccccc1C(=O)O,-2,23%,?,-7,1%,34%
NC(=O)C1CC(=O)N(Cc2ccc3c(c2)OCO3)C(=Nc2ccccc2)S1 (centres undefined),-5,-4%,15µM*,-16,-3%,-20%
SMILES,CHX counter,AMA1 RON2 block,Pf growth 96h,Shiga toxin inh,SARS PLP yeast,Pf growth 48h
CCOc1ccc(C(=O)Oc2cc(C)[nH]c(=O)c2[N+](=O)[O-])cc1OCC,0,-10%,-3%,6,-3%,-8%
O=C(O)c1ccc2c3c(cccc13)C(=O)N(c1cccc3ccccc13)C2=O,3,-1%,47%,5,1%,-3%
O=C(Nc1cccc([N+](=O)[O-])c1)c1ccncc1,-2,4%,-19%,-7,-6%,44%
COc1ccc(-c2[nH]ncc2CN2CCC(O)(c3ccc(Cl)cc3)CC2)cc1,-2,?,12µM*,-3,0%,?
O=C(NCCc1ccc(C(F)(F)F)cc1)C1CC(=O)N(c2ccc3c(c2)OCCO3)C1 (centres undefined),/,-1%,-2%,/,0%,?
CN(C)/C=N/C(=S)Nc1ccccc1Cl,39*,-8%,10%,49*,-1%,73%
C=CCn1c(SCC(=O)Nc2ccccc2OC)nc2c([nH]c3ccccc32)c1=O,-2,10%,4.1µM*,8,-2%,?
CC(=O)Nc1ccc(NC(=O)C(OC(=O)c2ccccc2)C(OC(=O)c2ccccc2)C(=O)O)cc1 (centres undefined),-1,-14%,?,13,0%,1%
O=C(NN=C1CCCCCCC1)c1ccc(F)cc1,24*,74%,4%,76*,-2%,-9%
CCn1cc([N+](=O)[O-])nc1C,-1,29%,16%,15,14%,-2%
CC1(C(=O)Nc2cccc(C#N)c2)CCN1C(=O)c1ccccc1CCc1ccccc1 (centres undefined),/,0%,/,/,/,/
CCN(C(=O)c1cccnc1SC)C12CC3CC(CC(C3)C1)C2,-5,-14%,-16%,13,-13%,5%
CC(=O)Nc1ccc(SC[C@H](Cc2ccccc2)N2CC[C@@H](C(C)(C)C)CCC2=O)cc1,/,-15%,?,/,4%,1.9µM*
C=CCOc1cccc(/C=N/NC(=O)CN2CCCCC2)c1,7,1%,22%,-2,-2%,26%
CC(=O)NC12CC3CC(C1)CC(C(=O)Nc1cccc(S(=O)(=O)N4CCCCCC4)c1)(C3)C2,/,-2%[11.6 µM],/,/,/,/
Oc1c(C=Nc2ccccc2)sc(=S)n1Cc1ccccc1,1,-22%,25%,4,-1%,7%
CN(C(=O)c1ccc(Br)o1)C1(C)CCS(=O)(=O)C1 (centres undefined),5,-9%,?,-8,-4%,35%
O=C(NOC(=O)c1c(F)cccc1Cl)c1ccc(Cl)c(Cl)c1,30*,12%,16%,46*,-3%,/
Cc1cccc(CSc2nnc(-c3ccco3)o2)c1,32*,1%,?,89*,-1%,0%
C#CC(CC)(CC)NC(=S)Nc1ccc(S(N)(=O)=O)cc1,12*,-11%[2.32 µM],9%,44*,-24%,33%
Cc1nc2ccccc2c2oc(C(=O)N3CCC(C)CC3)cc12,20*,0%,-20%,60*,-15%,2%
CCOC(=O)c1nnc(-c2cccs2)nc1NC(C)C,2,-23%,79%,17,3%,43%
CCCCC(=O)Nc1cnc(NC(=O)c2ccco2)cc1C,21*,7%,43%,64*,2%,95%
O=C(C1CCCN(C2CC(=O)N(c3ccc(Cl)cc3)C2=O)C1)N1CCCC1 (centres undefined),-3,18%,?,-10,-20%,3%
